The source of these data is PubChem BioAssay.

Active and inactive are the calls of the source.

In assay [1] the test system is Human papillomavirus type 1a protein E7 (residues 44-93). Briefly: HPV1a E7 fragment binders on microarrays, primary screen, biochemical, small-molecule microarray, residues 44-93, 635 nm fluorescence (AID 1108).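 Also: E7 fragment applied at 1 µg/mL in TBST for 1 h at 4 C; score combines spot fluorescence with its signal to noise ratio.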 Conditions: small-molecule microarray binding, fluorescence 635 nm; higher = more signal.
The nature of assay [2]: modulators of HCV replicon luciferase signal, primary screen, HCV replication inhibitor project, Huh7 cells, luciferase reporter (AID 1109).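 Also: huh7 hepatoma cells harbouring a luciferase neomycin HCV replicon reporter; luciferase luminescence as measure of HCV replicon replication; test concentration not given here.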 Conditions: 48 h, higher = more signal.
The target in assay [3] is Left-right determination factor 2 (Homo sapiens) (UniProt O00292). Briefly: LEFTY2 binders on small-molecule microarrays, primary screen, biochemical, small-molecule microarray, 635 nm fluorescence scan (AID 1110). The following applies: LEFTY2 binding, higher = more signal.
Sequence of Left-right determination factor 2 (Homo sapiens) (O00292 whole entry, looked up): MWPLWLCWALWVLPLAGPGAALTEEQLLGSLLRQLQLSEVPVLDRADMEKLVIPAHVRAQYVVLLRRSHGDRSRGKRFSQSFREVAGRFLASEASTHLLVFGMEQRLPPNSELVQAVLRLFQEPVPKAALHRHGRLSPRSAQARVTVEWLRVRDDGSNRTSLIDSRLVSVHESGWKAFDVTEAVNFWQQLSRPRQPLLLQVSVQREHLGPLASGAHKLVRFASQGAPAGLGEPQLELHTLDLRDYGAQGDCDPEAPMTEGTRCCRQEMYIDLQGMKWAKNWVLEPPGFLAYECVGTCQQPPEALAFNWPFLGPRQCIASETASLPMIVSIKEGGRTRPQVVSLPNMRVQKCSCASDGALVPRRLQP
The target in assay [4] is Calmodulin-1 (Homo sapiens) (UniProt P0DP23). Briefly: CALM1 binders on microarrays, EGTA buffer, profiling panel, biochemical, small-molecule microarray, Cy5-labelled CALM1 (AID 1111).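 Also: labelled calmodulin applied in Tris saline Tween buffer holding calcium plus EGTA and DTT.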 The following applies: Cy5-CALM1 binding fluorescence, higher = more signal.
The target is the same in assay [5]. Briefly: calcium-bound CALM1 binders on microarrays, profiling panel, artefact control for SMM control-protein annotation, biochemical, small-molecule microarray, Cy5-labelled CALM1, plus calcium (AID 1112).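 Also: score merges spot fluorescence with signal to noise from triplicate slides.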 The following applies: Cy5-CALM1 binding fluorescence, higher = more signal.
Assay [6] is described as follows: small-molecule microarray binders of probe aWnt5a, primary screen, biochemical, biotinylated probe, 635/667 nm fluorescence (AID 1113).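 Also: score merges 667 nm fluorescence intensity with signal-to-noise per printed feature.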 The following applies: higher = more signal.
Assay [7] in a line: small-molecule microarray binders of probe aShh, primary screen, biochemical, biotinylated probe, 635/667 nm fluorescence (AID 1114).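 Also: probe is biotin-labelled aShh protein from a stem cell growth factor screen; measures binding of labelled protein to compounds printed on the slide; score merges feature fluorescence at 667 nm with signal-to-noise.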 The following applies: higher = more signal.
Assay [8] can be described thus: small-molecule microarray binders of probe aNog, primary screen, biochemical, biotinylated probe, 635/667 nm fluorescence (AID 1115).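 Also: probe is biotinylated aNog protein used at 0.15 µg/mL for 1 h at 4 C; z-score combines 667 nm fluorescence of each spot with its signal to noise.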 Conditions: higher = more signal.
For assay [9], the target named is Torsin-1A-interacting protein 1 (Homo sapiens) (UniProt Q5JTV8). As to the kind of experiment: LAP1 binders from COS7 cell lysate, primary screen, small-molecule microarray, 635/667 nm fluorescence (AID 1116). The following applies: COS7-hLAP1 lysate binding, 635 nm fluorescence, higher = more signal.
Sequence of Torsin-1A-interacting protein 1 (Homo sapiens) (Q5JTV8 whole entry, looked up): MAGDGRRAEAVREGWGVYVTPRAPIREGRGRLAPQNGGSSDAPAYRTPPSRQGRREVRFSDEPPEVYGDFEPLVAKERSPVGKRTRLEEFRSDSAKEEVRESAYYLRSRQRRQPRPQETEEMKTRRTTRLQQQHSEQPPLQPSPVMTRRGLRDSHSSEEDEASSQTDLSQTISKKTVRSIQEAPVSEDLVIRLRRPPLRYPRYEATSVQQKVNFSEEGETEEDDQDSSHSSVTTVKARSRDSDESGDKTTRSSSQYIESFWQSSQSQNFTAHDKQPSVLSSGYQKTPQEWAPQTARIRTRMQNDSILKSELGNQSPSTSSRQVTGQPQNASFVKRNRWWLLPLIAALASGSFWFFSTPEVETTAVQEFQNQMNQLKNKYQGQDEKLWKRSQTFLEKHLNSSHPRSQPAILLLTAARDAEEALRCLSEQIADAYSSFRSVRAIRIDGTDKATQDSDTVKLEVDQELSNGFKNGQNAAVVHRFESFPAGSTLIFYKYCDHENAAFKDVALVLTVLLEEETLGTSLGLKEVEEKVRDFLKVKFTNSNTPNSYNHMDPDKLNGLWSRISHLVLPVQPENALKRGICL
In assay [10] the target is Alpha-bungarotoxin (Bungarus multicinctus) (UniProt P60615). Briefly: alpha-bungarotoxin binders on microarray, profiling panel, artefact control for SMM control protein annotation, biochemical, small-molecule microarray, Alexa647 label, 635/667 nm fluorescence (AID 1117). Conditions: alpha-BTX-A647 binding fluorescence, higher = more signal.
Sequence of Alpha-bungarotoxin (Bungarus multicinctus) (P60615 whole entry, looked up): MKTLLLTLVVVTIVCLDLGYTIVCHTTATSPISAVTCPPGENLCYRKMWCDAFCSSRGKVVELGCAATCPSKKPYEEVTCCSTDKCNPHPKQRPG
A further assay concerns the target Albumin (Bos taurus) (UniProt P02769). Briefly: bovine serum albumin binders on microarray, profiling panel, artefact control for SMM control protein annotation, biochemical, small-molecule microarray, Alexa647 label, 635/667 nm fluorescence (AID 1118).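 Also: score merges 667 nm emission intensity and signal-to-noise per printed compound spot.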 The following applies: BSA-A647 binding, fluorescence 635 nm, higher = more signal.
Assay [11] in a line: small-molecule microarray binders of probe aXIP, primary screen, biochemical, NeuroSMM set, 635/667 nm fluorescence (AID 1119).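 Also: probe is the protein aXip251-270 applied at 1 µg/mL to compound-printed slides; binding of probe to printed compounds measured as 667 nm fluorescence plus signal to noise.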 The following applies: higher = more signal, called active from +8 up or from −8 down.
The nature of assay [12]: small-molecule binders of probe aNOTCH3, primary screen, biochemical, small-molecule microarray, 635/667 nm fluorescence (AID 1120).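 Also: probe is a biotin-tagged antibody raised against NOTCH3 rather than NOTCH3 protein; score merges spot fluorescence near 667 nm with spot signal to noise.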 Conditions: higher = more signal.
The nature of assay [13]: small-molecule binders of probe aNOTCH2, primary screen, biochemical, small-molecule microarray, 635/667 nm fluorescence (AID 1121).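 Also: score merges feature fluorescence read at 667 nm with its signal to noise.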 The following applies: higher = more signal.
For assay [14], the target named is Carbonic anhydrase 2 (Homo sapiens) (UniProt P00918). As to the kind of experiment: CAII small-molecule binders, profiling panel, biochemical, small-molecule microarray, Alexa647-labelled CAII (AID 1122). Conditions: CAII-A647 binding fluorescence, higher = more signal.
Assay [15] in a line: COS7 lysate on small-molecule microarray, probe aHis, 635 nm (AID 1123).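 Also: z-score combines 667nm fluorescence intensity with signal-to-noise per printed compound spot.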 The following applies: COS7 cell lysate, fluorescence, higher = more signal.
A short description of assay [16]: compound binding in COS7 lysate, probe aLAP1, primary screen, cell lysate, small-molecule microarray (AID 1124).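 Also: lysate comes from COS7 cells expressing LAP1 and is applied at 0.3 µg/mL; score merges spot fluorescence near 667 nm with signal-to-noise over triplicate slides.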 Conditions: probe aLAP1, fluorescence, higher = more signal.
Another assay concerns Sam68 (KHDRBS1). As to the kind of experiment: Sam68 small-molecule binders, primary screen, biochemical, small-molecule microarray, 635 nm fluorescence (AID 1125).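 Also: score merges 667 nm channel intensity with signal to noise over triplicate slides.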 The following applies: small-molecule microarray binding, higher = more signal.
In assay [17] the test system is Chordin-like protein 2 (CHRDL2). As to the kind of experiment: CHRDL2 small-molecule binders, primary screen, biochemical, small-molecule microarray, 635 nm fluorescence (AID 1126).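 Also: printed compound slides probed with Chrdl2 protein at 4 µg/mL for 1 h at 4 C; score merges 667 nm emission intensity with signal to noise over three replicate slides.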 Conditions: small-molecule microarray binding, fluorescence 635 nm; higher = more signal.
The target of assay [18] is Concanavalin-A (Canavalia ensiformis) (UniProt P02866). Briefly: ConA small-molecule binders, primary screen, artefact control for SMM control protein annotation, biochemical, small-molecule microarray, Alexa647 label, 635 nm (AID 1127).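 Also: z combines 667 nm emission intensity with signal-to-noise across three replicate slides.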 Conditions: ConA-A647 binding fluorescence, higher = more signal.
Sequence of Concanavalin-A (Canavalia ensiformis) (P02866 whole entry, looked up): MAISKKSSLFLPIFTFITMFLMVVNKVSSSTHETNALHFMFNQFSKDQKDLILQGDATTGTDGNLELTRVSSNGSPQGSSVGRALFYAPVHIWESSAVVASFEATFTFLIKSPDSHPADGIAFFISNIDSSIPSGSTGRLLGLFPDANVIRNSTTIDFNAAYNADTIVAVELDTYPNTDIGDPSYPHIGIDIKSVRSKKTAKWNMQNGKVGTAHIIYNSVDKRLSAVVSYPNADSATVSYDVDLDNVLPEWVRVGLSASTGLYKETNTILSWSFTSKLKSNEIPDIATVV

Sequence of Albumin (Bos taurus) (P02769 whole entry, looked up): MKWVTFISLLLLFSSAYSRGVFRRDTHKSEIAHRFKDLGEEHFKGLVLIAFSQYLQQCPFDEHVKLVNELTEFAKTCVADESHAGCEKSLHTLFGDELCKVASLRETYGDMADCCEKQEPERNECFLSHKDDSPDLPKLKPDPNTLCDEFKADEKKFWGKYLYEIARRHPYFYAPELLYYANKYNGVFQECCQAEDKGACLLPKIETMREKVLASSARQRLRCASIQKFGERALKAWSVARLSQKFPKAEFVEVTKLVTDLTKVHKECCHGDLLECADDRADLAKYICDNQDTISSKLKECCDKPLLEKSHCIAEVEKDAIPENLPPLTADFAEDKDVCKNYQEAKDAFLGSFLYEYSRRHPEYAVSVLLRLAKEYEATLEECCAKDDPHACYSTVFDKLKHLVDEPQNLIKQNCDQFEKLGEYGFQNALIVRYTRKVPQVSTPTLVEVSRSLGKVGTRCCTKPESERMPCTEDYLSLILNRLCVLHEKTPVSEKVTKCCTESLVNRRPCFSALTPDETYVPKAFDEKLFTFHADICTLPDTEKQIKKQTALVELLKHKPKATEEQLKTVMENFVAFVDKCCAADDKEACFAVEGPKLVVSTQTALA

For `O=C1C2C=CC(C(O)c3cc(C(F)(F)F)cc(C(F)(F)F)c3)N(Nc3ccccc3)C2C(=O)N1c1ccccc1` (stereo not given), the composite z-score was 1.44 in [1]; -0.457 in assay [3]; 0.925 in assay [4]; 0.388 in assay [5]; -0.0425 in assay [6]; -0.358 in assay [7]. For the same compound, the composite z-score in [8] was 0.341; in assay [9] it was 1.07; in assay [10], 0.63; with Albumin (Bos taurus), -0.0814; in assay [12], 0.0435; in [13] it was -0.101. The composite z-score in [14] is 0.723; in assay [15], 2.51; in [16], -0.233; in the assay on Sam68 (KHDRBS1), 1.04; in assay [17] it was -0.357; in assay [18], -0.236. Further, the z-score in [2] was -0.761. Besides, the composite Z-score in [11] was 0.837 (inactive).
For the compound `C=CCC(OC(C)=O)[C@@H]1[C@@H](N(Cc2ccc(-c3ccccc3)cc2)C(=O)Cc2ccc(F)cc2)c2cc(OCCCO)ccc2N1C(=O)c1ccc2ccccc2c1` (stereo not given in full), the composite z-score in [1] is 0.0163; in [3], -0.0251; in [4] it was -0.0052; in [5] it was 0.28; in assay [6] it was -0.141; in assay [7], -0.221. Besides, the composite z-score in assay [8] was -0.0632; in assay [9], 0.402; in assay [10], -0.0517; with Albumin (Bos taurus) it was -0.153; in assay [12], 0.119; in [13], 0.0251. The composite z-score in assay [14] is 0.0176; in assay [15], 0.361; in [16] it was 0.225; in the assay on Sam68 (KHDRBS1), 0.112; in assay [17] it was -0.132; in assay [18], -1.04. In addition, in [2], the z-score was -0.381. Moreover, the composite Z-score in assay [11] was -0.301 (inactive).
With `C=C(CCCC)/C(=C/C[C@H](OC(=O)c1ccncc1)c1ccc(OCCO)cc1)c1cc(C(=O)OC)ccc1OC`, the composite z-score in assay [1] was determined as 1.09; in assay [3] it was 0.318; in assay [4] it was 0.226; in assay [5], 0.176; in assay [6], 0.0491; in assay [7], 0.216. Also, the composite z-score in assay [8] is -0.158; in assay [9], 1.26; in assay [10] it was 0.378; with Albumin (Bos taurus) it was -0.0215; in [12], 0.167; in assay [13], -0.14. In addition, the composite z-score was 0.644 in assay [14]; 0.774 in assay [15]; 0.354 in [16]; 0.59 in the assay with Sam68 (KHDRBS1); -0.257 in assay [17]; 0.363 in [18]. The z-score in assay [2] was -2.01. Also, the composite Z-score in assay [11] was 0.219 (inactive).
With `NCCCCCNC(=O)[C@H]1C[C@H]2C(=O)N[C@@H](Cc3ccccc3)C(=O)N2[C@H]1c1cccc(OCCO)c1`, the composite z-score is 0.509 in assay [1]; 0.115 in assay [3]; 1.85 in assay [4]; 1.06 in assay [5]; 0.0328 in [6]; 0.246 in assay [7]. In addition, the composite z-score in assay [8] came out at 0.296; in [9], 2.09; in assay [10], 2.07; in the assay with Albumin (Bos taurus) it was 0.862; in [12] it was 0.144; in [13], 0.0409. In addition, the composite z-score is 0.438 in [14]; 0.24 in [15]; 1.07 in assay [16]; 0.474 with Sam68 (KHDRBS1); 0.723 in assay [17]; 0.883 in assay [18]. Besides, the z-score in assay [2] is -0.82. The composite Z-score in assay [11] is 1.11 (inactive).
As for `O=C1C2C=CC(C(O)c3ccc(-c4ccccc4)s3)N(Nc3ccccc3)C2C(=O)N1c1ccccc1` (stereo not given), the composite z-score in [1] is 1.47; in assay [3], -0.44; in [4], 1.45; in assay [5], 0.133; in assay [6], 0.105; in assay [7], 0.634. The composite z-score in [8] worked out at 1.38; in assay [9], 0.537; in assay [10] it was 1.46; with Albumin (Bos taurus) it was 0.931; in assay [12] it was 0.24; in assay [13], 0.0554. Also, the composite z-score in [14] was found to be 0.591; in [15], 2.82; in assay [16], 0.103; with Sam68 (KHDRBS1), 1.31; in assay [17] it was 0.0135; in [18], 0.963. Also, the z-score in [2] is -0.978. For the same compound, the composite Z-score in assay [11] was -0.375 (inactive).
